GCN5L2 inh: GCN5L2 (KAT2A) acetyltransferase inhibition | GCN5L2 HAT assay, ThioGlo1 CoA-SH fluorescence | 390,000 tested, 0.21% active | Potency, µM (top dose mostly 58.9 µM), inactives show at the highest dose activity change, negative = inhibition, usual class: inhibitors; note: % is set by controls: 0 for no effect and ±100 for the full control effect
Target sequence (Q92830 whole entry, looked up): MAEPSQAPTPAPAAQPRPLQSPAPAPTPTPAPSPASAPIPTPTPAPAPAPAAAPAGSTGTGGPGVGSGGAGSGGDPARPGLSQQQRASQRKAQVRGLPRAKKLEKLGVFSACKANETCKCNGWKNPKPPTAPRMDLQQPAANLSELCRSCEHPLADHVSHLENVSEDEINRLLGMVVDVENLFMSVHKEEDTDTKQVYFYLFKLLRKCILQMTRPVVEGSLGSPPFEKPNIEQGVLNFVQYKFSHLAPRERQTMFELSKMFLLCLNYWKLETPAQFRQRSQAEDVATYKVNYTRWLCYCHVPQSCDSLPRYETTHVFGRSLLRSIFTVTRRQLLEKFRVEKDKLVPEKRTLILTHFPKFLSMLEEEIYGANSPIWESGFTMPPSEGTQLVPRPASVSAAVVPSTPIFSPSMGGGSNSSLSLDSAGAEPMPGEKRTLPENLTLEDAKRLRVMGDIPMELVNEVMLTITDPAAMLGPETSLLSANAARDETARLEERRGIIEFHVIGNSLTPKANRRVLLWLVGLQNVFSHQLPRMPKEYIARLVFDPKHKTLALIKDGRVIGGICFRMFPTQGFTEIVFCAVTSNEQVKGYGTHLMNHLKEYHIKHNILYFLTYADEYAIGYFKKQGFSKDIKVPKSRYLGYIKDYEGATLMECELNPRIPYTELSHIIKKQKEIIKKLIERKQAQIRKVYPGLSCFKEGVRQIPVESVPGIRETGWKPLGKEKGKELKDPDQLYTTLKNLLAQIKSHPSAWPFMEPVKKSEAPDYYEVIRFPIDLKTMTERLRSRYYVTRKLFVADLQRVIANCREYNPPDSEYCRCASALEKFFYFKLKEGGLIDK
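Titration-based screen in which CoA formation is detected via maleimide probe ThioGlo1 (50uM) turning fluorescent on thiol reaction; substrates H3(1-25) 75uM and acetyl-CoA 70uM, GCN5L2 20nM, 20 min incubation at room temperature.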
PKM2 activator: activators of human pyruvate kinase M2; Potency, µM (doses to about 57.5 µM), for inactives: at the highest dose activation, hits mostly activators; 260,000 tested, 0.34% active; purified PKM2, Kinase-Glo ATP luminescence, activation; response scale: 0% is enzyme alone, no compound; P14618; note: % is set by controls: 0 for no effect and ±100 for the full control effect; nearly all actives have a fitted effect of over 55% in size
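hPK-M2, >95% pure; 0.1 mM ADP / 0.5 mM PEP final; imidazole pH7.2 buffer w/ 7 mM MgCl2, 50 mM KCl; 1 h RT; Kinase-Glo lum. Intermediate enzyme activity for dual inhibitor/activator qHTS.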
Mito fusion yeast: blocks mitochondrial division or promotes mitochondrial fusion | S. cerevisiae fusion-defective mutant growth rescue, CellTiterGlo 48 h | 320,000 tested, 0.23% active | Potency, µM (series often up to 46.1 µM), without a hit: at the highest dose growth rescue (activation), actives largely listed as activators; note: % of control where 0% means no effect; nearly all actives have a fitted effect of over 45% in size
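Compounds are tested for their ability to restore growth of mitochondrial fusion-defective yeast strains at non-permissive 37C in YPEG medium over 48 hours. Viability is quantified by luciferase luminescence.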
VDR inhibitor: vitamin D3 receptor (human) inhibition; 400,000 tested, 0.93% active; Potency, µM, for the others: max response, negative = inhibition, most hits filed as inhibitors; VDR-SRC2-3 peptide fluorescence polarization, 2 h; AID 504847; P11473; note: % is set by controls: 0 for no effect and ±100 for the full control effect
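Reagent solutions, kept cold and dark, are dispensed first; compounds are then pinned in at 23 nl, plates briefly spun, and incubated 2 h at ambient temperature. Inhibition of VDR–SRC2-3 peptide binding is read by fluorescence polarization.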
GLS inh: blocks human kidney-isoform glutaminase activity; O94925; GLS enzymatic activity, qHTS titration; Potency, µM (doses to about 45.5 µM), for inactives: top-dose activity change, negative = inhibition, most hits filed as inhibitors; 410,000 tested, 0.21% active; note: % is set by controls: 0 for no effect and ±100 for the full control effect
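Assay buffer: 45 mM KH2PO4 pH 8.2, 0.02% Tween-20. hKGA acts on L-glutamine (1 mM solution added); product glutamate is reported by an oxidase/peroxidase Amplex Red coupling, with fluorescence taken at baseline and 30 min.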
PLK1 PBD block: blocks phosphopeptide binding to human PLK1 polo-box domain; P53350; Plk1 PBD binding of FITC phosphopeptide, fluorescence polarization; Potency, µM, for inactives: max response, negative = inhibition, most hits filed as inhibitors; 360,000 tested, 2.8% active; AID 720504; note: series mostly up to about 57 µM; % is set by controls: 0 for no effect and ±100 for the full control effect; nearly all actives have a fitted effect of over 65% in size
Active calls of the source: *; ? = inconclusive; nt = not tested or not shown; ! = a repeat was not active; [ ] = another dose, or the depositor's remark. Only some compounds are listed: those with a hit (about 3.4% of all), similar ones and a draw of the others. Calls come from the whole dose curve; as a rule, active = well fitted curve in the direction sought with a large enough effect; inconclusive = small, poorly fitted or top-dose-only effect, or another doubt; inactive = no such curve, though single readings can be large; an effect the other way counts as inactive or inconclusive. Potency is the fitted concentration of half-maximal effect.

SMILES | GCN5L2 inh | PKM2 activator | Mito fusion yeast | VDR inhibitor | GLS inh | PLK1 PBD block
Cc1cc(C)nc(SCC(=O)c2ccc([N+](=O)[O-])cc2)n1 | -4% | 6% | 4% | -28% | -6% | 21µM*
Cc1cc(C)c(C#N)c(SCc2ccccc2F)n1 | -4% | ? | 17% | -6% | 2% | 0%
CCCOc1ccc(OCCn2nc(C(=O)O)c3ccccc3c2=O)cc1 | -1% | 32µM* | 0% | -22% | 0% | 1%
C#C[C@@]1(OC(C)=O)CC[C@H]2[C@@H]3CCC4=CC(=O)CC[C@@H]4[C@H]3CC[C@@]21C | nt | nt | nt | nt | 0% | nt
O=C(C#Cc1ccccc1)c1cccc([N+](=O)[O-])c1 | 0% | 8% | -19% | ? | 57% | 0.6µM*
N#Cc1c(-c2ccccc2)cc(-c2ccccc2)nc1SCC(=O)NCC(=O)O | 5% | 2% | 1% | ? | ? | 24µM*
O=C(c1cc(-c2ccccc2)nc2ccccc12)N1CCN(c2ccccc2O)CC1 | -9% | -8% | 11% | 5% | 7.1µM* | 8%
CC(=O)c1ccc(N2CCN(c3ncccn3)CC2)cc1 | -3% | 0% | 25µM* | -3% | -12% | -3%
COc1cccc(-c2nc(N3CCCCC3C)c3ccccc3n2)c1O (stereo not drawn) | -10% | 1% | 13µM* | 10% | -8% | 2%
O=S1(=O)c2ccc(Br)cc2OC(COCc2ccccc2)CN1Cc1ccccc1 (stereo not drawn) | -9% | nt | nt | ? | 8% | 24µM*
CCOc1cc(/C=C(/C#N)C(=O)Nc2ccc(OC)cc2)ccc1OCc1ccc(C(=O)O)cc1 | -12% | 14% | 1% | 2% | ? | 27µM*
CCCCC/C=C/C=C1/C(=O)C=C[C@@H]1C/C=C\CCCC(=O)O | ? | nt | nt | 20µM* | nt | nt
CC1CCCN(C(=O)CCc2nnc(-c3ccc4c(c3)OCO4)o2)C1 (stereo not drawn) | -14% | -3% | -5% | -6% | 4% | -1%
CC1(C)SC(=Nc2ccccc2)N(S(=O)(=O)c2ccccc2)C1=O | -5% | 0% | -2% | -6% | 0% | 1%
CCC(Cc1c(I)cc(I)c(O)c1I)C(=O)O (stereo not drawn) | 22µM* | nt | nt | 32µM* | -25% | nt
c1ccc2nc3c(nc2c1)c1ccccc1n3CCN1CCOCC1 | 1% | 10% | 5% | 7% | -2% | -12%
O=C(CCBr)Nc1cccc2cccnc12 | nt | nt | nt | -6% | nt | nt
CCCCN1C(=O)N(c2ccccc2Cl)C(C)(O)CC1(C)C (stereo not drawn) | -9% | nt | 19% | -6% | 0% | -8%
Cn1c(=O)n(Cc2ccccc2Cl)c(=O)c2c1[nH]c(=S)n2C | -29% | nt | 4% | -23% | 14µM* | 17µM*
Cc1c(Cl)cccc1-c1ccc(C(=O)N2CCN(c3ccc([N+](=O)[O-])cc3)CC2)o1 | -2% | 1% | -1% | -1% | -11% | -3%
O=C(CCc1nnc(CCc2c[nH]c3ccccc23)o1)NC1CCC1 | -5% | -4% | 5% | ? | -20% | 24µM*
Cn1c(SCc2nn[nH]n2)nc2c1c(=O)n(Cc1ccccc1Cl)c(=O)n2C | -2% | 4% | 2% | 9% | 11µM* | -8%
O=C(CSc1nc2ccccc2s1)Nc1ccc(Cl)c(C(=O)O)c1 | ? | -3% | 2% | 2% | -1% | 8.4µM*
COc1ccc(Cc2nnc(NCCO)[nH]c2=O)cc1 | 1% | nt | 2% | -3% | -14% | 4%
Cc1nc(-c2cn[nH]c2-c2ccc(O)cc2O)cs1 | 2% | -3% | -5% | -7% | 5% | -8%
SMILES | GCN5L2 inh | PKM2 activator | Mito fusion yeast | VDR inhibitor | GLS inh | PLK1 PBD block
COc1ccc(OC)c(CNC(=O)C2CCCN(S(=O)(=O)N3CC(C)CC(C)C3)C2)c1 (stereo not drawn) | -5% | nt | ? | -15% | 5% | -8%
C=C1CCC[C@]2(C)C[C@H]3OC(=O)[C@H](CNCCc4ccccc4OC)C3CC12 (stereo partly drawn) | nt | nt | nt | -15% | nt | nt
CCCNC(=O)c1nc(C)n(-c2cc(Cl)ccc2Cl)n1 | -2% | -12% | -6% | 0% | -13% | 21µM*
Cc1snc(SCC(=O)c2ccc(Cl)cc2)c1C#N | -1% | -1% | 25% | -25% | 6% | 21µM*
CC1(C(=O)Nc2ccc3c(c2)OCCO3)CN(S(C)(=O)=O)CC(=O)N1CCc1ccc(O)cc1 (stereo not drawn) | nt | nt | nt | nt | nt | 1%
CO[C@H]1C[C@@H]2CC[C@@H](C)[C@@](O)(O2)C(=O)C(=O)N2CCCC[C@H]2C(=O)OC([C@H](C)C[C@@H]2CC[C@@H](O)[C@H](OC)C2)CC(=O)[C@H](C)/C=C(\C)[C@@H](O)[C@@H](OC)C(=O)[C@H](C)C[C@H](C)/C=C/C=C/C=C/1C (stereo partly drawn) | -22% | nt | nt | 45µM*! | nt | nt
Cc1cccc(-n2c(C)cc(C(=S)N3CCOCC3)c2C)c1C | -2% | 0% | 4% | ? | -10% | ?
O=C(O)c1ccc2c(c1)C(=O)N([C@H](Cc1ccc(O)cc1)C(=O)O)C2=O | -6% | nt | -2% | nt | nt | nt
COc1cccc(NC(=S)N2CCN(c3ccccn3)CC2)c1 | 3% | -2% | -5% | ? | ? | 27µM*
CCc1ccc2c(c1)C(NC(C)=O)C(=O)N2CCN1CCOCC1 (stereo not drawn) | 1% | nt | 7% | ? | 5µM* | -6%
Cc1ccc2nc3c(nc2c1C)C(O)=C3O | 5% | -3% | -1% | ? | ? | 11µM*
C=CCOc1ccc(/C=C2\SC(=S)N(NS(=O)(=O)c3ccccc3)C2=O)cc1 | -12% | nt | 5% | ? | 18% | 21µM*
CCOC(=O)c1c(C)[nH]c(C)c1C(=O)COc1ncnc2ccccc12 | -2% | 6% | -2% | ? | 0% | 12µM*
CCOC(=O)C1=C(C)Nc2nc(SCC)nn2C1c1ccc(OC)cc1 (stereo not drawn) | -3% | -7% | -1% | -17% | 4% | -4%
CCOC(=O)N1CCN(c2nc(-c3cccc(OC)c3)cc(C(F)(F)F)n2)CC1 | -12% | 3% | -3% | -26% | 10% | -24%
Cn1c(=O)c2[nH]c(-c3ccccc3Cl)c(O)c2n(C)c1=O | 0% | ? | -3% | -3% | 22µM* | -11%
CC(=O)c1ccc(C(=O)N(Cc2cccnc2)c2nc3c(C)c(C)ccc3s2)cc1 | -6% | nt | nt | 5% | 5% | nt
CCS(=O)(=O)N1CCN(CC(=O)NC2CCCCC2)CC1 | -7% | -3% | -2% | -3% | 0% | 21µM*
Cn1cnc([N+](=O)[O-])c1S(=O)(=O)Nc1ccccc1 | nt | nt | nt | -24% | -9% | -6%
N#Cc1ccc(OCC(=O)N2CCN(S(=O)(=O)c3cccs3)CC2)cc1 | -2% | 18µM* | 4% | 0% | -8% | 3%

Source: PubChem (National Center for Advancing Translational Sciences (NCATS))
